# TDP43 rescue: rescues yeast growth from TDP-43 toxicity; 1.8% of 410,000 active; TDP-43 expressing yeast growth rescue, BacTiter-Glo, 24 h; Potency, µM (series often up to 46.1 µM), usual class: activators; also: nearly all actives have a fitted effect of over 50% in size
#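 Growth rescue of TDP-43-toxic yeast measured as ATP luminescence (BacTiter-Glo). Cells grown to mid-log in raffinose, induced in galactose at OD600=0.02, exposed to compound 24 hr at 30 deg C.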
# FUS suppressor: rescues growth of FUS-expressing yeast; S. cerevisiae FUS-expressing, growth rescue, OD600, 24 h; Potency, µM (titrated, usually from 76.6 µM), most hits filed as activators; 0.24% of 390,000 active; AID 1347120; also: nearly all actives have a fitted effect of over 55% in size
#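 Yeast expressing FUS under galactose induction, OD 0.005 in 2% galactose medium; compounds in a dilution series, 24 h at 30C. Growth rescue by absorbance at 600 nm; CP55940 positive control, DMSO negative.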
# Mito fusion act: inhibitors of mitochondrial division or activators of mitochondrial fusion. S. cerevisiae fusion-defective mutant growth rescue, CellTiterGlo 48 h. Potency, µM (highest dose often 46.1 µM), usual class: activators. 0.23% of 320,000 active. AID 485298; also: nearly all actives have a fitted effect of over 45% in size
#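 Compounds are tested for their ability to restore growth of mitochondrial fusion-defective yeast strains at non-permissive 37C in YPEG medium over 48 hours. Viability is quantified by luciferase luminescence.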
# Abeta yeast res: compounds reversing amyloid beta toxicity in yeast | yeast expressing A-beta42, growth rescue, OD600, 48 h; response scale: 0% DMSO, 100% iron-clioquinol control | Potency, µM (titrated, usually from 46.1 µM), most hits filed as activators | 0.063% of 410,000 active | AID 1347071; also: nearly all actives have a fitted effect of over 55% in size
#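 Yeast A-beta toxicity model in growth medium with pinned compounds, 48 h at 30 C; growth read as absorbance at 600 nm. Normalized to FeCl3/clioquinol equimolar mix (positive) and DMSO (negative).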
# aSyn yeast inh: inhibitors of alpha-synuclein toxicity in yeast; Yeast expressing alpha-synuclein, growth rescue, BacTiter-Glo, 24 h; Potency, µM (top dose mostly 46.1 µM), usual class: activators; 0.14% of 370,000 active; also: nearly all actives have a fitted effect of over 65% in size
#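 Galactose-induced alpha-syn yeast (OD600=0.02, raffinose-pregrown) + pinned cpd, 24 hr, 30 deg C; growth by BacTiter-Glo luminescence. Growth restoration scores as activation.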
# Numbers stand for hits; 0 = inactive; ? = inconclusive; - = no result given; [ ] = remark or other dose. Compounds with a hit are over-represented: about 2.2% of the library has one in this group of screens. Calls follow the shape of the dose curve; as a rule, active = well fitted curve in the direction sought with a large enough effect; inconclusive = small, poorly fitted or top-dose-only effect, or another doubt; inactive = no such curve, though single readings can be large; an effect the other way counts as inactive or inconclusive.
SMILES,TDP43 rescue,FUS suppressor,Mito fusion act,Abeta yeast res,aSyn yeast inh
COc1ccc(OC)c(NC(=O)c2csc(Cl)c2OC)c1,20µM,?,10µM,0,0
Cc1ccc(NS(=O)(=O)c2c(C)ccc3nsnc23)c([N+](=O)[O-])c1,22µM,0,0,0,0
Cc1[nH]c2ccc(C(=O)N3CCN(c4ccc(F)cc4)CC3)cc2c1C,14.1µM,0,0,0,0
O=S(=O)(Nc1cccc(-n2cnnn2)c1)c1cc(Br)ccc1Br,0,0,0,0,0
Cc1cc(C)cc(NC(=O)C(C)N2Cc3ccccc3C2=O)c1 (configuration not stated),0,0,-,0,-
COc1ccc(Cn2cc(CN3CCc4onc(-c5ccc(Br)cc5)c4C3=O)nn2)cc1,17.8µM,?,-,0,0
Cc1ccc(NC(=O)Cn2nnc(C(=O)Nc3ccc(C)c(C)c3)c2N)cc1,0,22.4µM,0,0,0
CCC(C(=O)Nc1cc(F)ccc1F)n1nc(C)c2c(C)n(-c3ccc(C)cc3)nc2c1=O (configuration not stated),?,?,0,0,0
Cc1ccc(OCc2nc(C#N)c(NCc3ccco3)o2)cc1,11µM,0,0,0,0
Cc1nn(CC(=O)c2ccc(Cl)s2)c(C)c1[N+](=O)[O-],0,17.8µM,0,0,0
COc1ccc(CCC(=O)NCc2nc3cccnc3n2Cc2ccc(F)cc2)cc1,0,0,-,0,-
Cc1c(CCNC(=O)Cc2ccccc2)sc2nc(-c3ccc(F)cc3)nn12,10µM,0,-,0,-
Cc1cc(C)c(OCC(=O)OC(C)C(=O)N2CCc3ccccc32)c(C)c1 (configuration not stated),22µM,0,0,0,0
CC(C)(C)OC(=O)NCCCCCc1nnc(SCc2ccccc2)o1,35µM,0,0,0,0
COc1ccc(-c2nnc(-c3ccc(N)cc3)o2)cc1,10µM,0,0,0,0
COc1ccc(N2C(=O)C(CC(=O)Nc3ccc(F)cc3)N(Cc3ccc4c(c3)OCO4)C2=O)cc1 (configuration not stated),0,0,-,0,-
Fc1ccc(N2CCN(c3ncnc4c3nc3n4CCCCC3)CC2)cc1,0,0,-,0,-
COc1cc(/C=C/c2ccc(O)cc2)cc(OC)c1,28µM,0,0,0,0
CCOc1ccccc1/C=C/c1onc(C)c1S(=O)(=O)N1CCC(C(=O)N2CCCCC2)CC1,0,0,-,0,-
COC(=O)c1cn(CCOc2ccccc2F)c2ccccc12,11µM,0,0,?,0
COc1cc(/C=C(/C#N)C(=O)c2c(C)[nH]c3ccccc23)ccc1OCC#N,0,0,0,0,0
Nc1nc2c(ncn2[C@@H]2O[C@H](CNC(=O)[C@H](N)Cc3ccccc3)[C@@H](O)[C@H]2O)c(=O)[nH]1,0,0,-,0,0
CCC(=O)NC(=S)NNC(=O)c1ccc(OC)cc1,0,0,0,10µM,10µM
CCCC(c1nnnn1C(C)(C)C)N1CCN(c2ccccc2)CC1 (configuration not stated),0,0,10µM,0,0
CS(=O)(=O)Nc1cccc(-c2cc(NC=O)c3ncc(-c4ccc(F)cc4)n3c2)c1,0,?,-,0,0
SMILES,TDP43 rescue,FUS suppressor,Mito fusion act,Abeta yeast res,aSyn yeast inh
COc1ccc(OC)c2sc(N3CCN(C(=O)c4ccc5c(c4)CCCC5)CC3)nc12,?,?,-,0,-
CCC(=O)N1CCN(c2ccc(NC(=O)c3ccc4c(c3)OCCO4)cc2)CC1,0,0,0,0,0
NC(=O)COC(=O)c1c2c(nc3ccccc13)CCCC2,0,0,0,0,0
CCCCC(=O)N(C)c1c(CC)nc2c(OCC(=O)c3ccc(Cl)cc3Cl)cccn12,0,32µM,-,0,0
COc1cc(-c2cc(OC)c3c(C)oc(C)c3c(=O)c2)ccc1OC(=O)c1cccc(Cl)c1,20µM,?,-,0,-
Cc1ccccc1-c1cc2nc(NCc3ccccc3)n(C)c(=O)c2s1,?,28µM,-,0,?
Cc1ccc(-n2ncc3c2CCCC3NC(=O)CSc2ccccn2)cc1C (configuration not stated),?,-,0,0,0
O=C(c1cccnc1Cl)N1CCC(Oc2cccnc2)CC1,-,0,-,-,-
O=C(CSc1nccn1-c1ccc(Cl)cc1)Nc1cccc2ccccc12,11.2µM,0,-,0,-
COc1ccc(C2Nc3ccccc3C(=O)N2Cc2ccccc2)cc1COc1ccc(NC(C)=O)cc1 (configuration not stated),-,16µM,-,-,-
O=C1NC[C@H](CCCCN2C[C@H](Cc3ccc(O)cc3)N(CC3CCCCC3)C(=O)C2=O)N(Cc2ccccc2)C1=O,0,0,-,0,0

# From PubChem BioAssay
